Experimental data reported in ChEMBL document CHEMBL1961873, “Compounds: GSK PKIS; Assays: Nanosyn kinase panel” (2012).

What was measured:
[1] = biological target: Serine/threonine-protein kinase PAK 6 (Homo sapiens) (UniProt Q9NQU5); details: at 1 µM;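 note: values are mean percent inhibition of PAK6 kinase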
[2] = system: Tyrosine-protein kinase ABL1 (Homo sapiens), P00519 [E255K]; details: at 0.1 µM
[3] = system: Tyrosine-protein kinase ABL1 (Homo sapiens), P00519 [E255K]; details: at 1 µM
[4] = system: Tyrosine-protein kinase ABL1 (Homo sapiens), P00519 [H396P]; details: at 0.1 µM
[5] = system: Tyrosine-protein kinase ABL1 (Homo sapiens), P00519 [H396P]; details: at 1 µM
[6] = system: Tyrosine-protein kinase ABL1 (Homo sapiens), P00519 [M351T]; details: at 0.1 µM
[7] = system: Tyrosine-protein kinase ABL1 (Homo sapiens), P00519 [M351T]; details: at 1 µM
[8] = system: Tyrosine-protein kinase ABL1 (Homo sapiens), P00519 [Q252H]; details: at 0.1 µM
[9] = system: Tyrosine-protein kinase ABL1 (Homo sapiens), P00519 [Q252H]; details: at 1 µM
[10] = system: Tyrosine-protein kinase ABL1 (Homo sapiens), P00519 [T315I]; details: at 0.1 µM

Serine/threonine-protein kinase PAK 6 (Homo sapiens), sequence (Q9NQU5 whole entry, looked up): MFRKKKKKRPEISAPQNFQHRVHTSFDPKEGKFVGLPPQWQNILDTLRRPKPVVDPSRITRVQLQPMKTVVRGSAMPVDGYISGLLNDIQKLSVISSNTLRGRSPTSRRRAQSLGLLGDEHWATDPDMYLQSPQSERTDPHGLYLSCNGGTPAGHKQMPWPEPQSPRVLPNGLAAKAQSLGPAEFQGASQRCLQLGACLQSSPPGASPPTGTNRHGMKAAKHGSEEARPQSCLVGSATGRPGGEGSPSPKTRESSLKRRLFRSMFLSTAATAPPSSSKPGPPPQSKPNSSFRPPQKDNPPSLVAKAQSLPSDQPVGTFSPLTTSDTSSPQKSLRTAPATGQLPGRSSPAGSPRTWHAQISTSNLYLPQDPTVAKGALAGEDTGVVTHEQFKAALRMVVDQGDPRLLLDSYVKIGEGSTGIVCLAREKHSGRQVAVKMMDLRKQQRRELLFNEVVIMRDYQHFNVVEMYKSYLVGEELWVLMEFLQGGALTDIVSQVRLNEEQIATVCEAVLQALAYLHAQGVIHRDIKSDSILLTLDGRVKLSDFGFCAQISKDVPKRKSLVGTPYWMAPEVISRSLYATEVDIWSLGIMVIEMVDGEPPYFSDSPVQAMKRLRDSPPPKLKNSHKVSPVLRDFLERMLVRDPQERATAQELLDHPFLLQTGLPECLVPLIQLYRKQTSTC

SMILES | inhibition [1] | inhibition [2] | inhibition [3] | inhibition [4] | inhibition [5] | inhibition [6] | inhibition [7] | inhibition [8] | inhibition [9] | inhibition [10]
CS(=O)(=O)CCNCc1nc(-c2ccc3ncnc(Nc4ccc(OCc5cccc(C(F)(F)F)c5)cc4)c3c2)cs1 | -5.71% | 0.56% | 1.8% | 2.03% | 2.31% | 1.36% | 1.22% | 1.8% | 1.75% | 0.33%
NS(=O)(=O)c1ccc(N/N=C2\C(=O)Nc3ccc(Cl)cc32)cc1 | 7.73% | -0.63% | 5.98% | 3.92% | 12.9% | 1.55% | 12.6% | 2.4% | 9.91% | 0.91%
Cc1ccc2c(-c3ccnc(Nc4cccc(C(F)(F)F)c4)n3)c(-c3ccccc3)nn2n1 | -8.69% | 3.52% | 19.7% | 11.3% | 44.8% | 24.1% | 68.2% | 24.2% | 69.1% | 6.16%
NS(=O)(=O)c1ccc(Nc2cc(-c3cccc(O)c3)n[nH]2)cc1 | -5.13% | 4.46% | 7.4% | 5.03% | 5.99% | 4.35% | 4.29% | 5.44% | 5.74% | 4.08%
FC(F)(F)c1ccc(-c2nn3ncccc3c2-c2ccnc(Nc3ccc4c(c3)OCCO4)n2)cc1 | 15.5% | -0.31% | 0.99% | 0.37% | 8.02% | 1.83% | 13.9% | 2.75% | 8.01% | 1.73%
O=C(Nc1ccc(Oc2ccc3[nH]c(NC(=O)c4ccco4)nc3c2)cc1)Nc1cc(C(F)(F)F)ccc1F | 6.45% | 15.2% | 67.1% | 60.1% | 92% | 72.4% | 93.2% | 68.6% | 91.6% | 76.3%
Cc1cc(-c2ccccn2)cc(C)c1/C=C/c1cncc(-c2nn[nH]n2)c1 | -5.17% | -0.88% | 3.22% | 3.18% | 8.77% | 0.81% | 5.63% | 3.34% | 9.01% | 0.21%
O=C1Nc2ccccc2/C1=C/Nc1ccc2[nH]c(=O)[nH]c2c1 | -6.29% | 7.84% | 15% | 7.55% | 23.4% | 4.2% | 24.6% | 8.42% | 26% | 4.38%
Nc1nccc(-c2c(-c3ccc(F)cc3)nn3cc(C(F)(F)F)ccc23)n1 | 5.02% | -2.06% | -1.18% | 0.65% | -0.33% | 1.15% | 1.14% | 1.06% | 0.27% | 0.42%
O=C1Nc2ccc(-c3cccnc3)cc2C1=Cc1cc(Br)c(O)c(Br)c1 | 7.69% | 3.78% | 8.72% | 3.44% | 7.14% | 4.37% | 6.55% | 2.79% | 7.71% | 2.69%
CN(C)CCCn1c(-c2nonc2N)nc2cnccc21 | -2.15% | 3.28% | 4.1% | 2.64% | 1.22% | 1.53% | 3.51% | 3.76% | 2.62% | 2.51%
O=S(=O)(CCOCc1ccc(-c2ccc3ncnc(Nc4ccc(OCc5cccc(F)c5)c(Cl)c4)c3c2)o1)c1ccccc1 | -7.47% | 0.44% | -0.12% | 0.4% | 2.46% | 1.57% | 0.99% | 3.02% | 3.04% | -0.12%
COc1cc2ncnc(Nc3ccc(C)c(O)c3)c2cc1OC | 0.34% | 42.3% | 85.8% | 48.1% | 87.4% | 42.5% | 84.5% | 41.1% | 81.8% | 16.5%
C[C@@H](Oc1cc(-n2cnc3ccc(OC[C@@H](O)CO)cc32)sc1C(N)=O)c1ccccc1Cl | -6.36% | 0.24% | 5.92% | 0% | 9.51% | 1.32% | 8.84% | -1.76% | 8.32% | -0.17%
Cc1ccc(Nc2ccnc(Nc3cccc(C(N)=O)c3)n2)cc1O | 4.03% | 71.2% | 93.4% | 76.5% | 94.4% | 74.4% | 95% | 67.6% | 91.5% | 7.09%
CN(C)C(=O)O[C@H]1CN[C@H](C#Cc2cc3ncnc(Nc4ccc(OCc5cccc(F)c5)c(Cl)c4)c3s2)C1 | 7.18% | 2% | 3.31% | 2.06% | -0.36% | 0.95% | 0.49% | 4.6% | 3.58% | 2.75%
Nc1nccc(-c2c(-c3ccc(F)cc3)ncn2CCCN2CCOCC2)n1 | – | 3.15% | 4.81% | 2.47% | 4.57% | 0.51% | 3.75% | 2.53% | 6.74% | 2.38%
